Test results reported in ChEMBL document CHEMBL4513135, “CO-ADD screening of IQOG CSIS (Spain) compounds”.
Results with a measured potency or affinity are listed apart.

These compounds were tested on Candida albicans. Conditions: 32 ug/mL.

Compound	Inhibition
Cc1ccc(C(O)SNNc2ncnc3c2c(C)nn3-c2ccccc2)cc1 (stereo unspecified)	1.06%
Cc1ccc(C2c3c(nc4c(c3N)CCCC4)Oc3ccc4ccccc4c32)cc1 (stereo unspecified)	1.23%
C#CCN(C)Cc1cc2cc(OCCCC3CCN(C(=O)OC(C)(C)C)CC3)ccc2n1C	1.82%
CC(=O)O[C@H]1CC[C@H](NC(=O)c2ccccc2)CC1	3.3%
C#CCN(C)Cc1cc2cc(O)ccc2n1C.Cl	2.77%
C#CCN(C)Cc1cc2cc(OCCCCC3CCN(Cc4ccccc4)CC3)ccc2n1C.Cl	2.11%
CNCc1cc2cc(OC)ccc2n1C.Cl	-1.26%
CN(C)c1nc(Cl)c(C#N)c(-c2ccccc2)c1C#N	3.09%
C#CCNc1nc(N)c(C#N)c(-c2ccccc2)c1C#N	2.85%
COc1nc2ccccc2cc1C=O	6.13%
COc1nc2nc3c(c(N)c2cc1C#N)CN(Cc1ccccc1)CC3	1.24%
CCOC(=O)c1cc2ccccc2[nH]1	2.42%
Cc1nn(-c2ccccc2)c2ncnc(NCc3ccccc3)c12	-0.21%
Cc1ccc(C2c3ccc4ccccc4c3Oc3nc4c(c(N)c32)CCCC4)cc1.Cl (stereo unspecified)	5.49%
COc1cc(C2CC2(N)C(=O)O)ccc1O (stereo unspecified)	-0.44%
N#CC1(Br)C(=NBr)Oc2ccc3ccccc3c2C1c1ccccc1[N+](=O)[O-] (stereo unspecified)	4.94%
COc1cccc(-c2c(C#N)c(=O)oc3c2ccc2ccccc23)c1	24.3%
CC1=C(C(=O)O[C@@H]2C[C@@]3(C)CC[C@H]2C3(C)C)C(c2ccccc2)C(C#N)=C(N)O1 (stereo partly specified)	15.2%
NC1(C(=O)O)CC1c1ccc2c(c1)OCO2 (stereo unspecified)	-1.13%

Each compound was assayed on Cryptococcus neoformans. Conditions: Concentration 32 ug.mL-1; ASSAY_TEST Inhibition of Fungal Growth; detection method Resazurin; Absorption (OD600-OD570); plate type 384well; NBS; CORNING #3640.

Compound	Inhibition
COC(=O)C(=Cc1ccc(OC)cc1)NC(=O)c1ccccc1	-1.73%
C#CCN(C)c1ncc(C#N)c(N)n1	-42.08%
COc1ccc2cc(C3C(C(C)=O)=C(C)Oc4nc5c(c(N)c43)CCCCC5)c(Cl)nc2c1 (stereo unspecified)	-8.4%
C#CCn1c(N)c(C#N)c2cc(O)ccc21	-78.39%
CC1Cc2c(nc3c(c2N)CCCC3)NC1=O (stereo unspecified)	-61.31%
C#CCN(C)c1nc(NCC2CCN(Cc3ccccc3)CC2)c(C#N)c(-c2ccccc2)c1C#N	-3.47%
CCOc1nc(N)c(C#N)cc1C#N.Cl	-26.15%
CC1Cc2ccccc2N1/N=C/c1ccccc1 (stereo unspecified)	-3.88%
CCOC(=O)C1=C(C)OC(N)=C(C#N)C1c1ccc(OC)c(OC)c1 (stereo unspecified)	-51.05%
CCC(CC)NNC(=O)c1cc2ccccc2n1C	-1.5%
NNC(=O)Cc1c[nH]c2ccccc12	-6.14%
COc1ccccc1C1c2ccc3ccccc3c2Oc2nc3c(c(N)c21)CCCC3 (stereo unspecified)	-4.38%
COc1nc2nc3c(c(N)c2cc1C#N)CCCC3.Cl	-96.28%
N#CC1=C(N)Oc2ccc3ccccc3c2C1c1ccccc1[N+](=O)[O-] (stereo unspecified)	-44.45%
N#Cc1c(Cl)nc(NC2CCN(Cc3ccccc3)CC2)c(C#N)c1-c1ccccc1	-53.1%
COc1ccc(C2c3ccc4ccccc4c3OC(=NBr)C2(Br)C#N)cc1OC (stereo unspecified)	-80.16%

Compound	Inhibition
N#Cc1c(N)nc2c(c1-c1ccccc1)CN(Cc1ccccc1)CC2	-3.99%
OCc1cc2ccccc2[nH]1	-4.31%
Nc1n[nH]c2c1C(c1ccccc1)CC(=O)N2 (stereo unspecified)	-57.28%
CSC1=NC(=Cc2cn(C)c3ccccc23)C(=O)N1C	-7.7%
N#CC1=C(N)Oc2ccc3ccccc3c2C1	-44.07%
Cc1ccc(C(O)SNNc2ncnc3c2c(C)nn3-c2ccccc2)cc1 (stereo unspecified)	-5.03%
Cc1ccc(C2c3c(nc4c(c3N)CCCC4)Oc3ccc4ccccc4c32)cc1 (stereo unspecified)	2.32%
C#CCN(C)Cc1cc2cc(OCCCC3CCN(C(=O)OC(C)(C)C)CC3)ccc2n1C	-6.45%
CC(=O)O[C@H]1CC[C@H](NC(=O)c2ccccc2)CC1	-39.27%
C#CCN(C)Cc1cc2cc(O)ccc2n1C.Cl	-73.69%
C#CCN(C)Cc1cc2cc(OCCCCC3CCN(Cc4ccccc4)CC3)ccc2n1C.Cl	-16.02%
CNCc1cc2cc(OC)ccc2n1C.Cl	1.35%
CN(C)c1nc(Cl)c(C#N)c(-c2ccccc2)c1C#N	-9.38%
C#CCNc1nc(N)c(C#N)c(-c2ccccc2)c1C#N	-2.34%
COc1nc2ccccc2cc1C=O	-2.5%
COc1nc2nc3c(c(N)c2cc1C#N)CN(Cc1ccccc1)CC3	-69.67%
